Measurements taken from PubChem BioAssay AID808 (Columbia University Molecular Screening Center, 2007).
In all, about 93,000 compounds went through this assay and about 180 (0.19%) were called active. Only a selection was taken, and actives are over-represented in it overall. Values without a mark were called inactive.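 How the source made its calls: active means activation above the screen mean plus 3 SD, with well images confirming the hit on visual review (cut at about 28% in these data, passing the limit was not always enough); inconclusive means activation above that limit but images do not confirm it; inactive means activation not above that limit.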

Experiment: enhancers of endothelial VCAM-1 upregulation by TNFa – imaging, HUVEC, TNFa stimulus, immunofluorescence, primary screen (AID 808);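 further: signal is the number of cytoplasmic VCAM-1 stained grains per positive cell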
Settings: HUVEC TNFa-stimulated VCAM-1 immunofluorescence, high-content imaging; at 2 µM; stronger effect = higher value; scaled per plate to unstimulated/TNFa-only wells

Row | Compound | activation
1 | Cc1cccc(C)c1OC(=O)CSc1nnc(-c2ccccc2)o1 | 3.9%
2 | CN1CCN(c2nc3c(c(=O)[nH]c(=O)n3C)n2Cc2cccc3ccccc23)CC1 | -8.9%
3 | CC(N)C12CC3CC(CC(O)(C3)C1)C2 (stereo not drawn) | 1%
4 | O=C(c1ccco1)N1CCN(C(=O)C2c3ccccc3Oc3ccccc32)CC1 | -5.9%
5 | CC1(C)Cc2cccc(OCC(N)=O)c2O1 | -5.6%
6 | CSc1ccc(Cl)c(C(=O)OCC(=O)N2CC(C)OC(C)C2)c1 (stereo not drawn) | 4.1%
7 | Cc1cnc(NC(=O)C2CCCC2)s1 | -57.6%
8 | O=C(O)c1ccc(COc2c(F)c(F)cc(F)c2F)o1 | 1.5%
9 | COc1ccc(Nc2cc(=O)oc3ccccc23)cc1 | -88.9%
10 | O=C(Nc1cc2c3c(c1)C1CCCC1CN3CC1CCCC21)c1ccc([N+](=O)[O-])cc1 (stereo not drawn) | -2.9%
11 | CC(=O)c1ccc(OCCN2CCOCC2)cc1 | -16.7%
12 | C=CCn1c(N)c(C(=O)OCC(C)C)c2nc3ccccc3nc21 | -94.4%
13 | CSc1ccc(CCNC(=O)C2CCN(c3nnc(-n4cccc4)s3)CC2)cc1 | -2.8%
14 | O=C(OCC(=O)N1CCCC1)c1ccco1 | -4.1%
15 | Cc1cc(C)n(-c2nc(O)cc(=O)[nH]2)n1 | -0.9%
16 | Cc1ccc(C(=O)Nc2ccc3c(c2)OCO3)cc1S(=O)(=O)N1CCCCC1 | 7.1%
17 | CC(=O)Nn1cc2c(=O)n(C)c(=O)n(C)c2c1 | -8.2%
18 | Cc1cc(NC(=O)COc2ccc(Cl)cc2Cl)n(CCC#N)n1 | 4.1%
19 | Cc1ccc(OCc2nnc(NC(=O)OCC(C)C)s2)cc1 | 0.2%
20 | Cn1cc([N+](=O)[O-])c(C(=O)Nc2ccc3c(c2)OCCO3)n1 | -36.8%
21 | O=C(c1ccc(Cl)cc1)c1ccc(OCC(O)CN2CCCCC2)cc1 (stereo not drawn) | -0.9%
22 | CCOC(=O)N1CCC(NC(=O)c2ccc3nc(N4CCOCC4)sc3c2)CC1 | -2.2%

Row | Compound | activation
23 | O=C(CSCc1ccccc1Cl)NNC(=O)c1ccccc1 | -5.4%
24 | COCCNS(=O)(=O)c1cc(Br)ccc1OC | 35.9% (active)
25 | COc1ccc(-c2nnc(SCC(=O)NC3CCCCC3)o2)cc1OC | -87.2%
26 | O=C(c1ccco1)N1CCN(CC(=O)N(C2CCCCC2)C2CCS(=O)(=O)C2)CC1 (stereo not drawn) | -39.3%
27 | NNC(=O)C1CCCn2c1nc1sc3c(c1c2=O)CCCC3 (stereo not drawn) | -4.7%
28 | COc1ccc(C(C(=O)NCc2ccccc2)N(Cc2cccs2)C(=O)c2cnccn2)cc1 (stereo not drawn) | -2.8%
29 | COC(=O)C1=C(C)N=C2SC(C)C(=O)N2C1/C=C/c1ccccc1 (stereo not drawn) | -6.2%
30 | COc1ccc(-c2c3c(=O)n(C)c(=O)n(C)c3cn2-c2cccc(OC)c2)cc1 | -7.7%
31 | O=C(Nc1ccncc1)c1c(F)cccc1F | 76.2% (active)
32 | NC(=O)CCCC1=NS(=O)(=O)c2ccccc2N1 | 2.1%
33 | CCOC(=O)c1ccc(NC(=O)CSc2ncccn2)cc1 | 21.4%
34 | CC(C)NC(=O)c1ccccc1S(=O)c1ccccc1C#N (stereo not drawn) | -0.6%
35 | O=C(CSc1nc2ccccc2o1)N1CCN(c2ccc(Cl)cc2)CC1 | 6.9%
36 | O=C(Nc1nccs1)C1CCN(S(=O)(=O)c2ccc(Cl)c(C(F)(F)F)c2)CC1 | -9.5%
37 | CCC(=O)c1ccc(OCC(O)CN2CCN(c3cccc(C(F)(F)F)c3)CC2)cc1 (stereo not drawn) | 4.1%
38 | NC(=O)COc1ccc2c3c(c(=O)oc2c1)CCCCC3 | -35%
39 | COc1cccc(C(=O)Nc2ccc(NC(=O)c3ccco3)cn2)c1 | 8.2%
40 | CCCOc1cc(C)c(S(=O)(=O)n2nnc3ccccc32)cc1C | 45.5% (active)
41 | COc1cccc(OCc2cc(/C=N/NC(=O)c3nc(Cl)c(Cl)c(N)c3Cl)ccc2OC)c1 | -6.7%
42 | C=C(C)CNC(=S)/N=c1\scc(C)n1CC | -4.4%
43 | Cc1noc(C)c1CSCC(=O)Nc1nc2ccc(Oc3ccccc3)cc2s1 | -4.3%
44 | Cc1cccc(C(=O)NCCCN2CCCC2=O)c1 | 26%

Row | Compound | activation
45 | CSc1nc2ccccc2cc1/C=C(\C#N)c1ccc(Cl)cc1Cl | -3.2%
46 | CCN(CC(=O)NC(C)C)C(=O)CCNC(=O)c1ccc(Cl)cc1 | -9.6%
47 | Cc1ccc(-c2csc(NC(=O)c3cccs3)n2)cc1 | 5.6%
48 | CCOc1cc(-c2cc(-c3ccc(OC)cc3)nc(N)c2C#N)ccc1O | 32.6% (active)
49 | CCCNS(=O)(=O)c1ccc(CCC(=O)NCc2cccnc2)cc1 | 34.1%
50 | COc1cc(OC)c(C(=O)NC2CCCCCC2)cc1OC | -3.2%
51 | COc1ccccc1NC1=NC(c2ccc(Cl)cc2)N=C(N)N1 (stereo not drawn) | -12.5%
52 | CN(C)CCCn1c(N)c(C#N)c2nc(C#N)c(C#N)nc21 | -7.9%
53 | CCOC(=O)N1CCN(C(=O)c2cc3c(ccc4ccccc43)oc2=O)CC1 | -5.2%
54 | Cc1ccc(S(=O)(=O)N(CC(=O)NCCSC2CCCCC2)c2ccccc2F)cc1 | 8.5%
55 | CC(=O)Nc1ccc(S(=O)(=O)N2CCN(C(=O)c3ccccc3F)CC2)cc1 | -7.6%
56 | COc1ccc2c(c1)C=CC1(O2)N(CCO)c2ccccc2C1(C)C (stereo not drawn) | 1.4%
57 | COc1ccc(F)cc1S(=O)(=O)Nc1ccc2c(c1)OCO2 | 22.9%
58 | O=C1c2ccccc2C(=O)c2c1cccc2N1CCN(Cc2ccccc2)CC1 | 8.5%
59 | Cc1cc(Cl)c(S(=O)(=O)NCC2CCCO2)cc1OCC(N)=O (stereo not drawn) | 25.1%
60 | C=C(Cl)COC(=O)C1C2C=CC(C2)C1C(=O)O (stereo not drawn) | 12.1%
61 | Nc1nonc1-c1noc(-c2ccc(Br)o2)n1 | 9.6%
62 | Cn1c(=O)n(C)c2cc(CNc3ccc(N4CCOCC4)c(C(=O)O)c3)ccc21 | -26.1%
63 | CCOC(=O)c1ccc(NC(=O)CS(=O)(=O)c2cn(CC)c3ccccc23)cc1 | -6.9%
64 | Cn1cnc([N+](=O)[O-])c1Nc1ccccc1O | 17.4%
65 | Cc1nnc(SCC(=O)NC2CCCC2)s1 | -13.9%
66 | Cc1ccc(CNC(=O)CCCNC(=O)c2ccc(Cl)cc2)n1C | 7.4%

Row | Compound | activation
67 | Cc1ccc(S(=O)(=O)NC(=O)N2CCCC(C)(C)C2)cc1 | 4.1%
68 | COc1ccc(/C=N/Nc2nc3ccccc3o2)cc1OC | 32.9% (active)
69 | C=CCn1c(Cn2nnc3ccccc32)nnc1SCC(=O)N/N=C/c1cc(Br)cc(OC)c1O | 1.7%
70 | CCCNS(=O)(=O)c1ccc2c(c1)CCCN2C(C)=O | -100%
71 | CC(=O)c1cccc(S(=O)(=O)N2CCC(n3nnc4cc(F)ccc43)CC2)c1 | -54.7%
72 | C=CCn1c(COc2ccccc2F)nnc1SCC(=O)N1CC(=O)Nc2ccccc21 | -4.4%
73 | Cc1ccc(CCNC(=O)C2CCN(S(=O)(=O)N3CCCC3)CC2)cc1 | -9.5%
74 | COc1cc(/C=N\NC(=O)C2C(=O)NCC2c2ccccc2)cc(OC)c1O (stereo not drawn) | -1.5%
75 | COc1ccc(OC)c(NC(=O)CCN2CCC(C)CC2)c1 | 1.4%
76 | CCCCN=C1N/C(=C\c2ccco2)C(=O)N1c1ccccc1 | -7.6%
77 | O=C(Cc1ccc(-n2c(=O)[nH]c3ccccc3c2=O)cc1)N1CCN(c2cccc(Cl)c2)CC1 | -1.2%
78 | CCOc1ccc(NC(=O)Nc2ccc(N(C)C(C)=O)cc2)cc1 | 16.6%
79 | O=C(NCCN1CCOCC1)[C@H](Cc1ccccc1)N1C(=O)c2ccccc2C1=O | -8.5%
80 | CC(=O)c1ccc(Oc2cc(C)nc(-n3nc(C)cc3C)n2)cc1 | -75.8%
81 | CC(=O)Nc1ccc(S(=O)(=O)NCCc2ccccc2)cc1 | -7.2%
82 | CCCc1cc(=O)[nH]c(SCc2ccc(C#N)cc2)n1 | -3%
83 | CCOc1ccc(NC(=O)CCC(=O)n2nc(C)cc2C)cc1 | -6.7%
84 | Cc1ccc(Cn2nnc3c(=O)n(CC(=O)N4CCCCC4)cnc32)cc1 | 5.6%
85 | COc1ccc(Cl)cc1C(=O)NCC#N | 5.7%
86 | Cc1ccc(OCC(=O)Nc2cccc3c2CCCC3)cc1C | -1.7%
87 | CSCc1cc(N2CCOCC2)nc(SCc2ccc(Cl)cc2Cl)n1 | -7.6%
88 | Brc1ccc(-c2nnc(-c3ccccc3)o2)o1 | 20.5%
